# Measured values as given in PubChem BioAssay (NCI).
# This is part of a sample that, as a whole, favours compounds with a hit. Of some 79,000 tested, about 15% had one in any assay. A number with no mark means an inactive call. Calls of active or inactive are those of the source. Cut-off read from the data, not from the text of the source: active = growth inhibition above about 70%; inactive = the rest.
# Test: NCI Yeast Anticancer Drug Screen. Data for the sgs1 mgt1 strain (AID 161);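 note: 0% = growth of cultures given vehicle only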
# Settings: S. cerevisiae sgs1 mgt1 strain, stronger effect = higher value
# Protocol: Growth inhibition of yeast strains with defined genetic alterations is measured as a screen for potential anti-cancer activity. Selected strains with alterations in DNA damage repair or cell cycle control were exposed to compounds and growth inhibition was measured relative to vehicle treated controls. The strain used in this assay is sgs1 mgt1
# [1] = at 5.0 µM (retest, dose inferred, filed as 0.5)
# [2] = at 50.0 µM (retest, dose inferred, filed as 5.0)
SMILES,growth inhibition [1],growth inhibition [2],growth inhibition (at 50.0 µM)
Cc1nnc2nc3c(nn12)c1ccccc1n3C,-65%,-46%,15.8%
N#CC#Cc1cccc(C#CC#N)c1,99% (active),99% (active),50%
COc1ccc(CSC(=S)Nc2cc(C)c(C)cc2[N+](=O)[O-])cc1,46%,96% (active),97.5% (active)
CCCCCCCCCCCCCCCC[N+](C)(C)CCCCCC(=O)OC,100% (active),100% (active),99% (active)
CC(C)(c1ccc(OC#N)cc1)c1ccc(OC#N)cc1,4%,40%,79.5% (active)
O=C(CC(O)(C(F)(F)F)C(F)(F)F)C(c1ccccc1)C(O)(C(F)(F)F)C(F)(F)F (configuration not stated),-3%,86% (active),84.2% (active)
COC(=O)c1c(COC(=O)NC(C)C)c2n(c1C)CS(=O)(=O)C2,-3%,31%,98.4% (active)
O=C1c2ccccc2C(=O)c2c(Nc3cc4c5c(ccc6c7ccc8c9c(cc(Nc%10cccc%11c%10C(=O)c%10ccccc%10C%11=O)c(c3c56)c97)-c3ccccc3C8=O)C(=O)c3ccccc3-4)cccc21,2%,-3%,-1.9%
CC1=C(C(=O)NCc2ccccc2)C(c2ccccc2O)C(C(=O)NCc2ccccc2)=C(C)N1,17%,17%,79.7% (active)
CC1(C)CC(=O)C(c2ccccc2[N+](=O)[O-])=C(O)C1,4%,8%,69.6%
C=C1C2Oc3ccccc3C1N(c1ccccc1)O2 (configuration not stated),4%,62%,66%
O=C(O)/C(Cl)=C(/Cl)C(=O)Nc1cccc(Cl)c1,42%,100% (active),88.6% (active)
Cc1cc(-c2ccccc2)c(C)c(-c2ccccc2)c1-c1ccccc1,3%,7%,40%
O=[N+]([O-])c1cccc2c1[nH]c1c(-c3ccccc3)nccc12,4%,93% (active),81% (active)
